Most compounds without a hit are left out; they make up all but 2% or so of the library.
FUS yeast rescue: qHTS for Suppressors of FUS Proteinopathy: Primary screen using FUS-linked yeast assay | S. cerevisiae FUS-expressing, growth rescue, OD600, 24 h | Potency, µM (series often up to 76.6 µM), hits mostly activators | 0.24% of 390,000 active | AID 1347120, 2019; also: nearly all actives have a fitted effect of over 55% in size
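Yeast FUS proteinopathy model; galactose-induced FUS (2%), starting OD 0.005. Cpds in dilution series, 24hr, 30C, 99% humidity. Abs 600 nm growth. Pos ctrl CP55940 (top 92uM final); neg ctrl DMSO.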
LDHA block: qHTS assay for inhibitors of human lactate dehydrogenase; 0.15% of 480,000 active; purified LDHA, NADH/diaphorase-resazurin fluorescence; stronger effect = lower value; activity change, % (values are at about 110 or 230 µM); L-lactate dehydrogenase A chain (Homo sapiens), P00338; in the data active = activity change below about -30%; inconclusive = mostly about -25% to -30%
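Enzyme activity of human lactate dehydrogenase 5 (2 nM; 0.06 mM NADH, 0.2 mM pyruvate, 5 min, RT) is measured via a resazurin/diaphorase fluorescence readout of residual NADH.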
mIDH1 inhibitor: qHTS for Inhibitors of mutant isocitrate dehydrogenase 1 (IDH1): qHTS; 0.093% of 390,000 active; Isocitrate dehydrogenase [NADP] cytoplasmic (Homo sapiens), O75874; IDH1-R132H enzyme, NADPH consumption, diaphorase/resazurin fluorescence; Potency, µM (highest dose often 76.6 µM), most hits filed as inhibitors; also: nearly all actives have a fitted effect of over 65% in size
Target sequence (O75874 whole entry R132H, stated change not applied): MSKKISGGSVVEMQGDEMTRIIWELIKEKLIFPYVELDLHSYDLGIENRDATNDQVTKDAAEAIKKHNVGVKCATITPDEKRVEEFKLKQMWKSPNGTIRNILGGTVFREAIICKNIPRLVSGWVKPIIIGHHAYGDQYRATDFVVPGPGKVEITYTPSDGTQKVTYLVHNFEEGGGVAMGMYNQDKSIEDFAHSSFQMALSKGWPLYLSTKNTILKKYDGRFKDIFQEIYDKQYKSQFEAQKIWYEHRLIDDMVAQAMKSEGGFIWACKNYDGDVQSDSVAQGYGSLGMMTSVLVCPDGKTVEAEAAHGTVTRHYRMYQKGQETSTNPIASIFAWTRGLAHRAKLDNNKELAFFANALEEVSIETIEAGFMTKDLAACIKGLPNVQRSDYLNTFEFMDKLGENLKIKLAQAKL
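IDH1-R132H (0.5 ug/mL) preincubated 30 min with compound, then NADPH (0.016 mM) and alpha-KG (2 mM) added; 80 min at RT, pH 7.5. Remaining NADPH coupled via diaphorase/resazurin to fluorescence (540/590 nm); concentration-response curves normalized to no-enzyme control.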
aSyn rescue: qHTS of alpha-syn Inhibitors; Yeast expressing alpha-synuclein, growth rescue, BacTiter-Glo, 24 h; 0.14% of 370,000 active; Potency, µM (titrated, usually from 46.1 µM), actives largely listed as activators; AID 652106, 2013; also: nearly all actives have a fitted effect of over 65% in size
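Galactose-induced alpha-syn yeast (OD600=0.02, raffinose-pregrown) + pinned cpd, 24 hr, 30 deg C; growth by BacTiter-Glo luminescence. Growth restoration scores as activation.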
TDP-43 yeast inh: qHTS of TDP-43 Inhibitors; TDP-43 expressing yeast growth rescue, BacTiter-Glo, 24 h; 1.8% of 410,000 active; Potency, µM (top dose mostly 46.1 µM), hits mostly activators; also: nearly all actives have a fitted effect of over 50% in size
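Luminescence from BacTiter-Glo reports growth of TDP-43-expressing yeast after 24 hr at 30 deg C with compound. Cells were raffinose-pregrown to mid-log, then seeded in galactose medium at OD600=0.02.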
Abeta yeast res: qHTS for compounds that reverse cellular toxicity of Amyloid beta (A-beta) peptide in yeast: Primary Screen; Potency, µM (highest dose often 46.1 µM), usual class: activators; 0.063% of 410,000 active; AID 1347071, 2019; yeast expressing A-beta42, growth rescue, OD600, 48 h; response scale: 0% DMSO, 100% iron-clioquinol control; also: nearly all actives have a fitted effect of over 55% in size
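Growth rescue measured by 600 nm absorbance after 48 h yeast culture at 30 C with compound. Values normalized between DMSO and an equimolar ferric chloride plus clioquinol control.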
Numbers stand for hits; – = inactive; ? = inconclusive; · = no result given. Unless noted, calls follow the shape of the dose curve; as a rule, active = well fitted curve in the direction sought with a large enough effect; inconclusive = small, poorly fitted or top-dose-only effect, or another doubt; inactive = no such curve, though single readings can be large; an effect the other way counts as inactive or inconclusive.

SMILES | FUS yeast rescue | LDHA block | mIDH1 inhibitor | aSyn rescue | TDP-43 yeast inh | Abeta yeast res
N#CCCN(C(=O)CSc1nnnn1-c1cccc(Cl)c1)c1ccc(F)cc1 | · | – | · | · | · | ·
CCOC(=O)C1CCN(C(=O)c2oc3ccc4c(c3c2C)C(O)CC2(CCCCC2)O4)CC1 (configuration not stated) | ? | – | – | – | 25.1µM | –
CCCCn1c(=O)[nH]c(=O)c2c1nc(CSc1nnnn1C1CC1)n2C | · | – | · | · | · | ·
Cc1cccc(C)c1NC(=O)C(c1ccncc1)n1c(=O)c(-c2cc3ccccc3[nH]2)nc2ccccc21 (configuration not stated) | ? | – | · | – | 14.1µM | –
CCOCCCNC(=O)c1ccc(NC(=O)C23CC4CC(CC(C4)C2)C3)cc1 | · | – | · | · | · | ·
CCCCNC(=O)C1(C)CCCCN1C(=O)c1ccc2c(c1)C(C)(C)CCC2(C)C (configuration not stated) | – | – | · | – | 20µM | –
CC(C)c1ccc(NC(=O)CS(=O)(=O)c2cccc3nsnc23)cc1 | – | – | – | ? | 25.1µM | –
C=CCOc1cccc2[nH]c(C(=O)O)cc12 | · | – | · | · | · | ·
CCOC(=O)C1=C(C)NC(C)=C(C(=O)OCC)C1c1cccc([N+](=O)[O-])c1 | – | – | – | – | 25µM | –
CCn1cc(S(=O)(=O)c2ccc(C)cc2)c(=O)c2cc(OC)ccc21 | – | – | – | – | – | –
COc1ccc(C2C(C#N)=C(N)N(c3sc4c(c3C#N)CCCC4)C3=C2C(=O)CC(C)(C)C3)cc1 (configuration not stated) | – | – | – | – | – | –
Cc1ccc(CN2CCC(N3CC(C)OC(C)C3)CC2)cc1 (configuration not stated) | – | -32.5 | – | – | – | –
Cn1nc(C(C)(C)C)cc1NC(=O)C1(C)CCN1C(=O)C1(c2ccccc2)CCCC1 (configuration not stated) | – | – | · | – | 35µM | –
CCCCN(CCCC)S(=O)(=O)c1[nH]ncc1C(=O)OCC | · | – | · | · | · | ·
Cc1nccc(-c2cccc(NC(=O)c3nccnc3N)c2)n1 | · | – | · | · | · | ·
Cc1cccc(-n2ncc3c(NC(C)C)ncnc32)c1 | – | – | – | – | 11.2µM | –
CCOc1ccc(NC(=O)c2c(C)nn(-c3cccc(C)c3)c2-n2cccc2)cc1 | · | – | · | · | · | ·
Cc1cc(NC(=O)c2cc(-c3ccccc3Cl)nc3ccccc23)no1 | – | – | – | – | 14.1µM | –
O=c1cc(-c2ccccc2)n(S(=O)(=O)c2ccc3ccccc3c2)o1 | – | – | – | 20µM | ? | –
Cc1[nH]n(-c2ccccc2)c(=O)c1/C=N/N1C(=O)c2ccc3c4c(ccc(c24)C1=O)CC3 | – | – | – | 25µM | 5µM | 8.9µM
CC(C)(C)c1ccc(-c2csc(NC(=O)COCc3nc4ccccc4c(=O)[nH]3)n2)cc1 | · | – | · | · | · | ·
Cc1nc(Nc2ccc(C(=O)O)cc2)sc1-c1ccccc1 | – | – | – | – | – | –
Clc1cccc(-c2nc3ccc(Cl)cn3c2Cc2ccsc2)c1 | – | – | · | – | ? | –
O=C(COc1ccc(F)cc1Cl)Nc1cccc(S(=O)(=O)N2CCCC2)c1 | – | – | – | – | 35µM | –
Cc1ccc(CSc2nnc(-c3ccccn3)n2Cc2cccs2)cc1 | ? | – | · | – | 35µM | –
SMILES | FUS yeast rescue | LDHA block | mIDH1 inhibitor | aSyn rescue | TDP-43 yeast inh | Abeta yeast res
COc1ccc(CNc2nc3nc(C)cc(C)n3n2)cc1OC | – | – | – | – | – | –
NC(=O)c1ccccc1N/C=C/C(=O)c1ccc(F)cc1 | – | – | – | – | ? | –
Cc1ccc(-c2cc(C(=O)Nc3cccnc3)c3ccccc3n2)o1 | 3.2µM | – | – | – | – | –
Cc1ccc(CNC(=O)COC(=O)c2nc(-c3ccccc3)oc2C)cc1 | – | – | – | – | 35µM | –
CC1(C(=O)NCc2ccc(F)c(F)c2)Cc2c(-c3ccccc3)ccnc2O1 (configuration not stated) | – | – | · | – | 35µM | –
Cc1cc(Nc2cccc(Cl)c2)nc2ccc(NC(=O)CC3CCCCC3)cc12 | · | – | · | · | · | ·

Screening results deposited in PubChem BioAssay by National Center for Advancing Translational Sciences (NCATS).
